Legend:
Test in all cases: log2 ratio of Biotin-Ahx-Ub-VS probe labelling (fragment/DMSO); higher = less target engagement (more negative = stronger competition), active = hit call of the paper (q ≤ 0.05, log2 ratio ≤ -1)
Details in all cases: compound concentration: 200 uM; treatment time: 3 h
ALG13 = target: T1, ALG13 (UniProt Q9NP73)
T1 sequence (whole entry): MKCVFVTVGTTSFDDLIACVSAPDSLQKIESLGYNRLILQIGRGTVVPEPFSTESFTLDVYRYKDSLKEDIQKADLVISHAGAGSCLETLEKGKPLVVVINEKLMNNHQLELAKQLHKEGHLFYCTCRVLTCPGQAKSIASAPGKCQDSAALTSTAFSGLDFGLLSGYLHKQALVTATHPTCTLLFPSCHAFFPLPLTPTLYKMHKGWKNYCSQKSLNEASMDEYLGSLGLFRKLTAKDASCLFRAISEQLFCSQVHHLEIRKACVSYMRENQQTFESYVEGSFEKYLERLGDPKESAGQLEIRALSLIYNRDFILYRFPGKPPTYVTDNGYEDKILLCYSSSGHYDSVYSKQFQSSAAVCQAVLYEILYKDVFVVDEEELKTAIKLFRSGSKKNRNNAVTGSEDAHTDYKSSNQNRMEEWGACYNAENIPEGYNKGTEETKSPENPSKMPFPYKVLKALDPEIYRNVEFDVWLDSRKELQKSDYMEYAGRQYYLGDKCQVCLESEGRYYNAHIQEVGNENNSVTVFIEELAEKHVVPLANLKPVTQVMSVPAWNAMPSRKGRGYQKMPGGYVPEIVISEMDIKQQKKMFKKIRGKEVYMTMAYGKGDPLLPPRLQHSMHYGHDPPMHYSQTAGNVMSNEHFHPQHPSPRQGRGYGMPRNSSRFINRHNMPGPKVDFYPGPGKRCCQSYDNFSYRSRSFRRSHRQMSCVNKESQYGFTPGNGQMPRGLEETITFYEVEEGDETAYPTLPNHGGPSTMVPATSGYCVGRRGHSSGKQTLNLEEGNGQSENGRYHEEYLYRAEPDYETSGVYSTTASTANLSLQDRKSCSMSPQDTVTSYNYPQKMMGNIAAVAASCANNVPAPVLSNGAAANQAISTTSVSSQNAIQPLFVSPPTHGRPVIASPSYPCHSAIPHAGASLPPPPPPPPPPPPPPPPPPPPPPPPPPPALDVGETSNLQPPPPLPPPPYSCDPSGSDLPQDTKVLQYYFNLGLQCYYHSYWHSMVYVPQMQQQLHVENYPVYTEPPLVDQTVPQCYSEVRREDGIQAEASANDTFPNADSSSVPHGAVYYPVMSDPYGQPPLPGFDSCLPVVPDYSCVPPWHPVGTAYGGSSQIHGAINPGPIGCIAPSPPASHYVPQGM
Procedure, shortened: (§1)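 In triplicate, 495 µg of HEK293T lysate per sample was incubated with fragment at 200 µM or vehicle for 3 h. Biotin-Ahx-Ub-VS was then added to 0.5 µM final for 1 h, and labelled DUBs were captured with NeutrAvidin, digested with LysC and trypsin, and measured by diaPASEF LC-MS/MS. Data are average log2 fragment/vehicle ratios by unpaired t-test from global-median-normalised Spectronaut label-free quantities, restricted to proteins with ≥2 unique peptides.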

ATXN3 = ATXN3 (UniProt P54252)
Procedure, shortened: as §1

BAP1 = target: T2, BAP1 (UniProt Q92560)
T2 sequence (whole entry): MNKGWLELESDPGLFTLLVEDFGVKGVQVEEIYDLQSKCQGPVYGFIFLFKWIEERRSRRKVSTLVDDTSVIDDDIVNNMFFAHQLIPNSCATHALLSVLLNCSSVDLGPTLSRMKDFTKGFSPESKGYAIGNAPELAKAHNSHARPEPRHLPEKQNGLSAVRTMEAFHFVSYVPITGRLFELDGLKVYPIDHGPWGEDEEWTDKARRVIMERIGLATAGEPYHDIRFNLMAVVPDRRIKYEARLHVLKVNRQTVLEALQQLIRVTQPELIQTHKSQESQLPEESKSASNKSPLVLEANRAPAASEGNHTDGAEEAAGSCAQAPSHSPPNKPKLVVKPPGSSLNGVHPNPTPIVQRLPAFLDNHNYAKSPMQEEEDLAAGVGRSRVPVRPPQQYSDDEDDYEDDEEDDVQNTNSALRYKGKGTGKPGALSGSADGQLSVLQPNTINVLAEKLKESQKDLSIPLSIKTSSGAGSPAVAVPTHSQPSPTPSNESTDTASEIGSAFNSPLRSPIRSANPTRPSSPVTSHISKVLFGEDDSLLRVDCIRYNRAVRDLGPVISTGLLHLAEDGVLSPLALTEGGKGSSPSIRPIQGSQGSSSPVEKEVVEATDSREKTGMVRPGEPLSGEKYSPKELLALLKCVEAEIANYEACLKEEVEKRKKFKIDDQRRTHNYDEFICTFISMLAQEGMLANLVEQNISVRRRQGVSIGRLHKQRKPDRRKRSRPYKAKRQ
Procedure, shortened: as §1

EIF3F = EIF3F (UniProt O00303)
Procedure, shortened: as §1

EIF3H = EIF3H (UniProt O15372)
Procedure, shortened: as §1

FAM105A = target: T3, FAM105A (UniProt Q9NUU6)
T3 sequence (whole entry): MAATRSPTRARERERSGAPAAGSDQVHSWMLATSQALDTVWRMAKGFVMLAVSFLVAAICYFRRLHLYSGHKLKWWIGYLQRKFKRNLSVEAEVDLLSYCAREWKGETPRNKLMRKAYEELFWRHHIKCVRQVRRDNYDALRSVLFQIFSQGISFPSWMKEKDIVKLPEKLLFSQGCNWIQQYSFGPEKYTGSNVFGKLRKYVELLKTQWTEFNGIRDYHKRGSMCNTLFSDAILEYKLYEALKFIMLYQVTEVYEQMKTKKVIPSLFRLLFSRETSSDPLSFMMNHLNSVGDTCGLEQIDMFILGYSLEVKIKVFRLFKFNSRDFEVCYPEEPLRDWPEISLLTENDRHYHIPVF
Procedure, shortened: as §1

OTUB1 = OTUB1 (UniProt Q96FW1)
Procedure, shortened: as §1

OTUD4 = target: T4, OTUD4 (UniProt Q01804)
T4 sequence (whole entry): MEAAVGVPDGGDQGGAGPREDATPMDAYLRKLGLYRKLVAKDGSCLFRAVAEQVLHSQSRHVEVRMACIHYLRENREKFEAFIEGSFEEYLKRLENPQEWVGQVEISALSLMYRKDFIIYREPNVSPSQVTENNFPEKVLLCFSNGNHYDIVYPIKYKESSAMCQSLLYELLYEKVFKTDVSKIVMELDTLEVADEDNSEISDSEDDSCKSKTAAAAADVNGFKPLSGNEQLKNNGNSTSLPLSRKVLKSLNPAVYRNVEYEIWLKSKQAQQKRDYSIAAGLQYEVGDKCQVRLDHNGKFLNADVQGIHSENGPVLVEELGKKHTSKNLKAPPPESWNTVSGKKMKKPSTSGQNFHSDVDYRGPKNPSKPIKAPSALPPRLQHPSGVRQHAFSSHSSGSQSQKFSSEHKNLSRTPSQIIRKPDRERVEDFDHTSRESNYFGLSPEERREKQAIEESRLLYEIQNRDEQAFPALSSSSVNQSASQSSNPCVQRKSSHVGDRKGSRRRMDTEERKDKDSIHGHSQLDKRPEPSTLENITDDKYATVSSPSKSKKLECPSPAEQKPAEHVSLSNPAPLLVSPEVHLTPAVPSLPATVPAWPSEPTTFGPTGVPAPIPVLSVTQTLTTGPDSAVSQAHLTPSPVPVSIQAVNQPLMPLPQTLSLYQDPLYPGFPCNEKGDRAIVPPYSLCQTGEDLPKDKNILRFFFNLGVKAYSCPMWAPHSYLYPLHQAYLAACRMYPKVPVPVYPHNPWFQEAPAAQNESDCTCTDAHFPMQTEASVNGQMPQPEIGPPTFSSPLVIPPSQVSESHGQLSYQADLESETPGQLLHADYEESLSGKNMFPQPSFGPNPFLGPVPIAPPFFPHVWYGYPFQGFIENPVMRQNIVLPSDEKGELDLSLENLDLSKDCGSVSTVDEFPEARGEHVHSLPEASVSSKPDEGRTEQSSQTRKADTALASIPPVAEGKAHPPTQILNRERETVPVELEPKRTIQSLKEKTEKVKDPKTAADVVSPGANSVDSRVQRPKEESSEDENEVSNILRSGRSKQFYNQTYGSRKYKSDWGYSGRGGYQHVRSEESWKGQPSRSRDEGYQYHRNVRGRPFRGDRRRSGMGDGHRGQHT
Procedure, shortened: as §1

OTUD5 = target: T5, OTUD5 (UniProt Q96G74)
T5 sequence (whole entry): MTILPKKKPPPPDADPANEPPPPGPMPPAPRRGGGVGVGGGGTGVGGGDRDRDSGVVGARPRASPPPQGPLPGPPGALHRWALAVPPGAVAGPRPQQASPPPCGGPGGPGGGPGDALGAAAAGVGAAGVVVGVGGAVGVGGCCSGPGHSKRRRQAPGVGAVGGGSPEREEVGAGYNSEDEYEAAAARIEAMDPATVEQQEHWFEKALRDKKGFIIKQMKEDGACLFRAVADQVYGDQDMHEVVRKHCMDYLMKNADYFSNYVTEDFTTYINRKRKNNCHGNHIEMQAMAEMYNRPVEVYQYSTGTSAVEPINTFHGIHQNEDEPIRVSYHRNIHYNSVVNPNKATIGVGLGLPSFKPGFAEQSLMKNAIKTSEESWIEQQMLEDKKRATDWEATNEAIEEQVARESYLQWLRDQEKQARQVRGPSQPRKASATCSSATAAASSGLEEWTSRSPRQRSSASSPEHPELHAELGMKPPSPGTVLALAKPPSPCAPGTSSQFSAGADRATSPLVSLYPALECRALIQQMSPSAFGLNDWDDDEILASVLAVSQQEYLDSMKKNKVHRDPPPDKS
Procedure, shortened: as §1

Measured: log2 ratio of Biotin-Ahx-Ub-VS probe labelling

Chain of EIF3F (O00303 whole entry): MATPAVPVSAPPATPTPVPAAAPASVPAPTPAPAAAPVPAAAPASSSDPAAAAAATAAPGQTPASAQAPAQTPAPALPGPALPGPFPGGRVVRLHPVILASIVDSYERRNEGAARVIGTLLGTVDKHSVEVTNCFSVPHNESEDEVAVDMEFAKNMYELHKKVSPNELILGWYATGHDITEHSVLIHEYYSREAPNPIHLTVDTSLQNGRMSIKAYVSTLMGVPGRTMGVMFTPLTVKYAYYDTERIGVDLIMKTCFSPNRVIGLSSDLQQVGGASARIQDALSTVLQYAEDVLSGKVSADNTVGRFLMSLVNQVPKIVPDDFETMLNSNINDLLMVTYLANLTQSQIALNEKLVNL
Chain of EIF3H (O15372 whole entry): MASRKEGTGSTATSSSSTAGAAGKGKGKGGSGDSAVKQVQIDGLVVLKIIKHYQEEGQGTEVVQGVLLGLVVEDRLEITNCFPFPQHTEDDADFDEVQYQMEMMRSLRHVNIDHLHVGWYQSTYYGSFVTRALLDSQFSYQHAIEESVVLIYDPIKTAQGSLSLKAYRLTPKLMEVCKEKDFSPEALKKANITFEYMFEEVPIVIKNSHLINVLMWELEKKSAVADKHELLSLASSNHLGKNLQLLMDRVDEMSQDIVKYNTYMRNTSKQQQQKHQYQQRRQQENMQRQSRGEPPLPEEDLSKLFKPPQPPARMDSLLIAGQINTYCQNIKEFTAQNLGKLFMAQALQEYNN
Chain of OTUB1 (Q96FW1 whole entry): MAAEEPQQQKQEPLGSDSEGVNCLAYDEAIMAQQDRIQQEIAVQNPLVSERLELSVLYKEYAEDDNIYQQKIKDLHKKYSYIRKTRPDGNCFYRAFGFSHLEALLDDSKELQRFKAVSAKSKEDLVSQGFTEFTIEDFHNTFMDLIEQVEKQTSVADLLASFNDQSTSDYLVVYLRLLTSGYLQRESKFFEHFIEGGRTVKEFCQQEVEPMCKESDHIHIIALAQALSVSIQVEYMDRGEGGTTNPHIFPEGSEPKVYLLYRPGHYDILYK
Chain of ATXN3 (P54252 whole entry): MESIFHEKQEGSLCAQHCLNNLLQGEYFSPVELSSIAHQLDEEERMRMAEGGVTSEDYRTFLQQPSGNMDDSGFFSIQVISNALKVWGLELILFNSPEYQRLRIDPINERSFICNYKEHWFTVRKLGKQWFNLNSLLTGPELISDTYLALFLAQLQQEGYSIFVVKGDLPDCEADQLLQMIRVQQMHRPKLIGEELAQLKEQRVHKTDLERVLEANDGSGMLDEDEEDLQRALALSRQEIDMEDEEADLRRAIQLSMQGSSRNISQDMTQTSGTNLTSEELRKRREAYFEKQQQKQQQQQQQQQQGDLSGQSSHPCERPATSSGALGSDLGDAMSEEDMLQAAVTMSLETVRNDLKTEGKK

Cc1cc(NC(=O)CCl)n(-c2ccccc2)n1
inactive: ALG13 -0.0258 | ATXN3 -0.205 | EIF3F -0.154 | EIF3H 0.0602 | FAM105A 0.513 | OTUB1 -0.315 | OTUD4 0.184 | OTUD5 -0.222
active: BAP1 -3.5
